{"source": "PubChem BioAssay AID818", "about": "(SRMLSC, 2007)", "note": "Among all 140,000 compounds or so, about 2,100 (1.5%) were called active. The sample as a whole holds a higher share of actives than the screen did. A number with no mark means an inactive call.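 Rule for the calls: active = viability at or under a set limit, the compound median less 4 SD (cut at about 6% in these data); inactive = the rest.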", "data": [{"test": "primary screen for growth suppressors in beta-catenin knockout HCT116 cells (colon tumor, human) (AID 818);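 note: 0% = Hyamine 1622 control at 20 µM and 100% = untreated cell control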", "details": "CellTiter-Glo, 60 h, at 10 µM, hits give low values", "values": [{"compound": "COc1ccc(CCN(C(=O)COc2ccccc2)c2nc(-c3ccccc3)cs2)cc1OC", "viability": "77.2%"}, {"compound": "CC(=O)OC(C)C[N+](C)(C)C", "note": "(stereo not given)", "viability": "102%"}, {"compound": "COc1ccc(NS(=O)(=O)c2cc(NC(=O)/C=C/c3cc(OC)c(OC)c(OC)c3)ccc2N2CCCCC2)cc1", "viability": "89.5%"}, {"compound": "CCCOC(=O)c1c(NC(=O)c2cnn3c2NC(c2ccccc2)CC3C(F)(F)F)sc2c1CCCC2", "note": "(stereo not given)", "viability": "61%"}, {"compound": "Nc1ccc(Nc2ccccc2)cc1", "viability": "5.41% (active)"}, {"compound": "CSc1ccc(/C=N/NC(=O)c2cccc(Cl)c2)cc1", "viability": "84.1%"}, {"compound": "COc1ccccc1NC(=O)CCCc1c[nH]c2ccccc12", "viability": "101%"}, {"compound": "c1ccc(C2CNCc3c2ccc2ccccc32)cc1", "note": "(stereo not given)", "viability": "11.3%"}, {"compound": "O=C(Nc1ccc([N+](=O)[O-])cc1)C1(c2ccccc2)CCOCC1", "viability": "94.8%"}, {"compound": "O=C1/C(=C\\c2ccccc2Cl)SC(=S)N1CCC(=O)N1CCCc2ccccc21", "viability": "4.79% (active)"}, {"compound": "Cc1cccc(NC(=O)Cn2c(=O)n(Cc3ccccc3)c(=O)c3c(C)c(C)sc32)c1", "viability": "77%"}, {"compound": "Cc1csc(NC(=O)NC2(C(F)(F)F)Oc3ccccc3O2)n1", "viability": "5.7% (active)"}, {"compound": "O=C(/C=C/c1cccs1)NCc1cccnc1", "viability": "91.2%"}, {"compound": "Cc1ccc2[nH]cc(CCNC(=O)c3ccc([N+](=O)[O-])cc3)c2c1", "viability": "106%"}, {"compound": "CCOc1ccc(NC(=S)N2CCC(N(C)CC3CCCO3)CC2)cc1", "note": "(stereo not given)", "viability": "96.9%"}, {"compound": "CC(=O)CCC(=O)c1ccc2ccccc2c1", "viability": "99.5%"}, {"compound": "CCC(C)(NC(=O)c1ccccn1)C(=O)NC1CCCCC1", "note": "(stereo not given)", "viability": "89.8%"}, {"compound": "Cc1cc(Br)ccc1SCC(=O)OCC(=O)NCc1ccc2c(c1)OCO2", "viability": "85.9%"}, {"compound": "C[C@@H](O)c1nc2ccccc2n1N", "viability": "96%"}, {"compound": "O=C(Cc1ccc(Cl)c(Cl)c1)Nc1ccc(SC(F)F)cc1", "viability": "35.8%"}, {"compound": "CC(=O)COc1ccc2c(-c3ccccc3)cc(=O)oc2c1", "viability": "95.5%"}, {"compound": "CCC(C)(C)C1CCC(=NNC(=O)c2ccc(Br)o2)CC1", "note": "(stereo not given)", "viability": "94.6%"}, {"compound": "O=C(COC(=O)Cc1ccc(Br)cc1)Nc1c(F)c(F)c(F)c(F)c1F", "viability": "94.5%"}, {"compound": "Cc1ccc(C(=O)N/C(=C/c2cccnc2)C(=O)O)cc1", "viability": "87.7%"}, {"compound": "O=C(Nc1cccc(Cl)c1)Nc1ccccc1NS(=O)(=O)c1cccs1", "viability": "71.1%"}, {"compound": "c1ccc2c(c1)C(=NC1CCCCC1)NC2=NC1CCCCC1", "viability": "5.56% (active)"}, {"compound": "Cn1cc([N+](=O)[O-])c(C(=O)Nc2ccc3c(c2)OCCO3)n1", "viability": "5.15% (active)"}, {"compound": "CN1CCN(CCCNC(=O)c2cc3c(=O)oc4ccccc4c3s2)CC1", "viability": "92%"}, {"compound": "CCCCCC(=O)NC(=S)NNC(=O)c1ccc([N+](=O)[O-])cc1", "viability": "42.3%"}, {"compound": "CCC(=O)Nc1ccc(C(=O)Nc2ccc3c(c2)C(=O)N(CC2CCCO2)C3=O)cc1", "note": "(stereo not given)", "viability": "93.3%"}, {"compound": "CC1CCN(c2ccc(C(=O)NCc3ccc4c(c3)OCO4)cc2[N+](=O)[O-])CC1", "viability": "94.5%"}, {"compound": "O=C(/C=C/c1ccc(Cl)cc1Cl)c1cccnc1", "viability": "0.88% (active)"}, {"compound": "COc1cc(NC(=O)Nc2ccc(C)cc2)cc([N+](=O)[O-])c1", "viability": "86.1%"}, {"compound": "C=CCNC(=O)/C=C/c1ccc(C(C)C)cc1", "viability": "90.7%"}, {"compound": "CCCC1OC23CCCCC2C(C#N)(C#N)C1(C#N)C(=N)O3", "note": "(stereo not given)", "viability": "85.5%"}, {"compound": "C/C(CCC(=O)OC[C@H]1O[C@H](C#Cc2ccccc2)C=C[C@@H]1Oc1ccc(C)cc1)=N\\OC[C@@H](O)[C@H]1O[C@@H]2OC(C)(C)O[C@@H]2[C@H]1O", "viability": "86.2%"}, {"compound": "CN=C1S/C(=C\\c2ccc(Sc3ccc(Cl)cc3)o2)C(=O)N1C", "viability": "96.9%"}, {"compound": "Cc1ccc(/C=N/NC(=O)C2=NNC(c3ccccc3)(c3ccccc3)C2)c(O)c1", "viability": "4.68% (active)"}, {"compound": "CSc1nc(C)cc(SC(C(C)=O)C(=O)Nc2ccccc2)n1", "note": "(stereo not given)", "viability": "88.4%"}, {"compound": "Cc1ccc(-c2csc(NNC(=O)c3ccccc3)n2)cc1", "viability": "13.8%"}, {"compound": "Cc1cc(NC(=O)CCC(=O)N(c2ccccc2)C(C(=O)NC2CCCC2)c2ccncc2)no1", "note": "(stereo not given)", "viability": "80%"}, {"compound": "NC(=O)Nc1ccccc1C(=O)NCCc1ccccc1", "viability": "99.7%"}, {"compound": "Cc1cccc(N2CCN(C(=O)c3ccccc3NC(=O)C3CCCCC3C(=O)O)CC2)c1", "note": "(stereo not given)", "viability": "93.7%"}, {"compound": "CC(CC(=O)Nc1cc(C(F)(F)F)ccc1Cl)c1ccccc1", "note": "(stereo not given)", "viability": "61.2%"}, {"compound": "Cc1ccc(S(=O)(=O)N(Cc2ccc(Cl)cc2)c2ccccc2C(=O)NCc2cccnc2)cc1", "viability": "81.5%"}, {"compound": "COC(C(=O)Nc1ccc(C(C)=O)cc1)c1ccccc1", "note": "(stereo not given)", "viability": "85.5%"}, {"compound": "CCC(C(=O)OCC(=O)Nc1ccccc1-c1ccccc1)c1ccccc1", "note": "(stereo not given)", "viability": "92.8%"}, {"compound": "COc1ccccc1N=Cc1c(O)c2ccccc2oc1=O", "viability": "84.7%"}, {"compound": "Cc1nc(-c2ccccc2)sc1C(=O)/C=C/c1ccccc1", "viability": "4.4% (active)"}, {"compound": "COc1ccc(NC(=S)N2CCCC(CO)C2)c(OC)c1", "note": "(stereo not given)", "viability": "100%"}, {"compound": "COc1ccc(OC)c(C2C3=C(N=c4s/c(=C\\c5cccc(O)c5)c(=O)n42)c2ccccc2CC3)c1", "note": "(stereo not given)", "viability": "3.2% (active)"}, {"compound": "Fc1ccccc1/C=C1\\CCCC2=C1Nc1ncnn1C2c1ccccc1F", "note": "(stereo not given)", "viability": "4.91% (active)"}, {"compound": "COc1ccc(NC(C(=O)Nc2cccc(C(C)=O)c2)c2ccccc2)cc1", "note": "(stereo not given)", "viability": "84.6%"}, {"compound": "O=C(NC1CCN(Cc2ccccc2)CC1)c1c(F)cccc1F", "viability": "93.9%"}, {"compound": "COc1ccc(-n2c(=S)[nH]c3sc4c(c3c2=O)CCc2ccccc2-4)cc1", "viability": "81%"}, {"compound": "O=C(NCc1ccc(Cl)c(Cl)c1)c1cccnc1", "viability": "92.2%"}, {"compound": "COc1cc2c(cc1O)[C@H](Cc1ccc(Oc3cc(C[C@@H]4NCCc5cc(OC)c(O)cc54)ccc3O)cc1)NCC2", "viability": "55%"}, {"compound": "Cc1cc(C)c2nc(SCCC#N)nc(C)c2c1", "viability": "109%"}, {"compound": "Cc1ccc(SCCC(=O)NC(C(C)C)C(C)C)cc1", "viability": "89.2%"}, {"compound": "Cc1nc(-c2ccc(NC(=O)c3cccs3)cc2)cs1", "viability": "67%"}, {"compound": "O=C(NNc1ccccc1Cl)C(O)(c1cccc(C(F)(F)F)c1)c1cccc(C(F)(F)F)c1", "viability": "3.21% (active)"}, {"compound": "CCSc1nc(C)nc2c1oc1ccccc12", "viability": "95.4%"}, {"compound": "COc1ccc(CN2CN(C(C)C)CSC2=S)cc1", "viability": "5.75% (active)"}, {"compound": "Cc1ccc(-c2nc3c(cnn3-c3ccccc3)c(=O)o2)cc1", "viability": "95.4%"}, {"compound": "Cc1cc(Nc2ccccc2)n(C(=O)c2ccc(N)cc2)n1", "viability": "85.7%"}, {"compound": "COc1ccc(-n2c(C)cc(C(=O)CN3C(=O)NC4(CCc5ccccc54)C3=O)c2C)cc1", "note": "(stereo not given)", "viability": "70.1%"}, {"compound": "O=C(/C=C/c1ccccc1)c1ccccc1O", "viability": "83.6%"}, {"compound": "C=C1c2cc(CC)ccc2NC(=O)N1c1ccc(C)cc1", "viability": "98.3%"}, {"compound": "COC(=O)c1cc(NC(=O)Cc2ccccc2[N+](=O)[O-])ccc1Cl", "viability": "80.7%"}, {"compound": "COCCNc1nc(N)c([N+](=O)[O-])c(NCCO)n1", "viability": "98.5%"}, {"compound": "CCOC(=O)c1cnc(-n2nc(C)cc2C)nc1-n1nc(C)cc1C", "viability": "103%"}, {"compound": "COc1cc2c(cc1OC)C(C(C)C)=NC(C)(C)C2", "viability": "95.1%"}, {"compound": "CCC1CCc2c(sc(NC(C)=O)c2C#N)C1", "note": "(stereo not given)", "viability": "101%"}, {"compound": "CCCCc1nc(NCCN)c(C#N)c2c1CSC(C)(C)C2", "viability": "1.71% (active)"}, {"compound": "Cc1[nH]c(=O)c(C(=O)/C=C/c2ccccc2)c2c1CCCC2", "viability": "2.53% (active)"}, {"compound": "O=C(/C=C/c1ccc(Cl)cc1Cl)NCc1ccco1", "viability": "102%"}, {"compound": "Cc1csc(NC(=S)Nc2cccc(Cl)c2)n1", "viability": "26.5%"}, {"compound": "CCC(C)(C(=O)Nc1ccccc1C)N(C(=O)CNC(C)=O)c1ccc(C)cc1", "note": "(stereo not given)", "viability": "92.2%"}, {"compound": "CCCn1c(=O)c2c(C(F)(F)F)cc(-c3cccs3)nc2n(CCC)c1=O", "viability": "90%"}, {"compound": "O=C(CSc1nc2ccccc2[nH]1)N/N=C/C=C\\c1ccccc1[N+](=O)[O-]", "viability": "57.4%"}, {"compound": "Cc1ccc(-c2nnc(-c3ccc(NC(=O)c4cccs4)cc3)o2)cc1", "viability": "2.05% (active)"}, {"compound": "Cc1nc(SCc2ccc(F)cc2)c([N+](=O)[O-])[nH]1", "viability": "89.8%"}, {"compound": "Cc1noc(COc2ccccc2OCC(O)CNC(C)(C)C)n1", "note": "(stereo not given)", "viability": "98.6%"}, {"compound": "Cc1cc(Br)ccc1NC(=O)C1CCCO1", "note": "(stereo not given)", "viability": "96.2%"}, {"compound": "CCCCOc1ccc(C(=O)NCc2ccncc2)cc1", "viability": "70.7%"}, {"compound": "NNc1nc2c(Cl)cccc2s1", "viability": "83.6%"}, {"compound": "O=C1OC(c2ccc(Cl)cc2)=N/C1=C\\c1cccnc1", "viability": "95.6%"}, {"compound": "Cn1cc(/C=C/c2nc3ccccc3c(=O)n2-c2cccc([N+](=O)[O-])c2)c2ccccc21", "viability": "66.3%"}, {"compound": "CCOc1cc(/C=N/NC(=O)OC)ccc1OCCSc1ccc(Cl)cc1", "viability": "93.9%"}, {"compound": "CCc1ccc2c(c1)C1(NN=C(c3ccccc3)S1)C(=O)N2", "note": "(stereo not given)", "viability": "4.17% (active)"}, {"compound": "c1ccc2c(c1)CSc1sccc1C2=C1CCNCC1", "viability": "3.31% (active)"}, {"compound": "COc1ccc(OC(C)C(=O)NCCc2nc3ccccc3[nH]2)cc1", "note": "(stereo not given)", "viability": "99.8%"}, {"compound": "O=C(CSc1nc2ccccc2[nH]1)c1cccs1", "viability": "78.2%"}, {"compound": "COc1ccc(C(=O)O/N=C(\\N)Cc2ccc(Cl)cc2Cl)cc1OC", "viability": "79.8%"}, {"compound": "CCN(CC)CCNCc1ccc(OCc2ccc(Cl)nc2)c(OC)c1", "viability": "96.9%"}, {"compound": "CN(CC(=O)Nc1ccc(S(=O)(=O)N2CCCC2)cc1)Cc1ccc(Cl)c(Cl)c1", "viability": "65.4%"}, {"compound": "O=C1c2ccccc2NC(c2ccc(-c3cccc(Cl)c3)o2)N1O", "note": "(stereo not given)", "viability": "2.84% (active)"}, {"compound": "Cc1ccc(Cl)cc1N1CCN(C(=O)c2cccc3c(=O)c(C)c(-c4ccccc4)oc23)CC1", "viability": "1.34% (active)"}, {"compound": "N#C/C(=C\\C1=C(N2CCOCC2)C(=C\\c2ccccc2)/CC1)C(=O)Nc1ccccc1F", "viability": "65.8%"}, {"compound": "CCOC(=O)C1=C(c2ccc(OC)cc2)C(=O)c2ccccc2C1=O", "viability": "1.16% (active)"}]}]}
